# Source: PubChem (National Center for Advancing Translational Sciences (NCATS))
# Sfp PPTase inh: inhibitors of Bacillus subtilis Sfp phosphopantetheinyl transferase. Q9F4F7. Biochemical Sfp PPTase activity, qHTS. Potency, µM, hits mostly inhibitors. 3.5% of 310,000 active. AID 1490;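 also: the enzyme is Sfp with the accession as filed and its product quenches rhodamine fluorescence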
#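 Reaction rates are the 30-min fluorescence difference (ex 525, em 598 nm) in wells containing 15 nM Sfp, 5 uM rhodamine-CoA and 12.5 uM BHQ-2-YbbR at pH 7.6 with 10 mM MgCl2.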
# PLK1 PBD block: PLK1 (human) polo-box domain binding inhibition. P53350. Plk1 PBD binding of FITC phosphopeptide, fluorescence polarization. Potency, µM, actives largely listed as inhibitors. 2.8% of 360,000 active; also: series mostly up to about 57 µM; nearly all actives have a fitted effect of over 65% in size
# G9a block: G9a (human) methyltransferase inhibition; Q96KQ7; G9a H3K9 monomethylation, AlphaScreen, 2 h; Potency, µM (highest dose often 102 µM), hits mostly inhibitors; 8.8% of 350,000 active; AID 504332; also: nearly all actives have a fitted effect of over 75% in size
# Target sequence (Q96KQ7 913-1193 limits assumed): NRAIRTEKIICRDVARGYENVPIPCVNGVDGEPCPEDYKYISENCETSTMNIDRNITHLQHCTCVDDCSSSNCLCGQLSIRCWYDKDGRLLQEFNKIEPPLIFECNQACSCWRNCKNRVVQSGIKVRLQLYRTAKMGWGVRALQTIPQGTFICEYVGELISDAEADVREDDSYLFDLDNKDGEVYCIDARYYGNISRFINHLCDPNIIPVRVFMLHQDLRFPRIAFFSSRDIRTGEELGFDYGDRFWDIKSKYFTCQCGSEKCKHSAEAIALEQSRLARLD
#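 Readings reflect AlphaScreen signal from monomethyl-H3K9 antibody detection. HMT at 20 nM; substrate b-H3K9 500 nM; cofactor SAM 20 uM; 2 h RT reaction; compounds tested as titrations in qHTS with 15 min preincubation.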
# MmCpn inh: blocks the Methanococcus maripaludis chaperonin Mm-Cpn; purified Mm-Cpn ATPase, ADP Transcreener TR-FRET; Potency, µM (doses to about 76.9 µM), actives largely listed as inhibitors; 0.031% of 330,000 active; AID 504842; also: nearly all actives have a fitted effect of over 80% in size
#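 ATPase read-out: TR-FRET ADP immunoassay (anti-ADP Eu cryptate vs ADP-d2), ex 320 nm, em 590/665 nm; signal drops as ADP forms. Enzyme 25 nM, ATP 10 uM, 30 min at 37°C after 10 min compound preincubation.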
# CCT modulator: cytosolic chaperonin activity modulation. AID 651819. 0.3% of 360,000 active. activity change, % (test concentration not listed), hits read low. purified chaperonin ATPase assay, HTRF ADP detection, 30 min; in the data active = activity change below about -30%
#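 Nucleotide hydrolysis assay: TRiC at 20–40 nM final (set by batch activity) with 10 uM ATP, 30 min at 37 °C, in presence of 76 uM compound. Detection by competitive ADP HTRF, 30 min ambient.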
# VDR inh: blocks the human vitamin D receptor; VDR-SRC2-3 peptide fluorescence polarization, 2 h; Potency, µM, usual class: inhibitors; 0.93% of 400,000 active; AID 504847
# Target sequence (P11473 whole entry, looked up): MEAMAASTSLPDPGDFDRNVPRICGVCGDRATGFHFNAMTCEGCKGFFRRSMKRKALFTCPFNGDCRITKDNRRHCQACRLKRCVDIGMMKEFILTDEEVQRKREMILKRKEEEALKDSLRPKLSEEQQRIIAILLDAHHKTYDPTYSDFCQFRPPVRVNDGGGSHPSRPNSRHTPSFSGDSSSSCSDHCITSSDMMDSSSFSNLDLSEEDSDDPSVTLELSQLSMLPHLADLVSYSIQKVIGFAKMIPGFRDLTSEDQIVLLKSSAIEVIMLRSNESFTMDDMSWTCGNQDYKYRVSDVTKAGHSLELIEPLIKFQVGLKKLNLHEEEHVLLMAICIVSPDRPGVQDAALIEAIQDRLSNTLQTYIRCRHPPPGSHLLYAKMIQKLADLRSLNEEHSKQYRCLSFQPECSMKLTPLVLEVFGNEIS
#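 Two reagent solutions held at 4 deg C in the dark were dispensed, compounds pinned at 23 nl, and the mixture incubated 2 h at room temperature. Read-out: fluorescence polarization of VDR–SRC2-3 peptide binding.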
# Hits are given with their value; i = inactive; ? = inconclusive; nt = not tested or not shown; [ ] = remark or other dose. Compounds with a hit are over-represented: about 10% of the library has one in this group of screens. Unless noted, calls follow the shape of the dose curve; as a rule, active = well fitted curve in the direction sought with a large enough effect; inconclusive = small, poorly fitted or top-dose-only effect, or another doubt; inactive = no such curve, though single readings can be large; an effect the other way counts as inactive or inconclusive.
SMILES,Sfp PPTase inh,PLK1 PBD block,G9a block,MmCpn inh,CCT modulator,VDR inh
NC(=S)Nc1ccc(Cl)c(Cl)c1,i,i,i,i,i,i
O=C(CC(C(=O)O)P(=O)(c1ccccc1)c1ccccc1)c1ccc(Br)cc1 (stereo not drawn),i,i,?,i,i,i
CN(Cc1ccco1)c1ncncc1-c1cccnc1,?,nt,i[0.501 µM],nt,nt,45µM
COc1ccc(-n2c(C)nc3cc(C(=O)O)ccc32)cc1,i,i,i[12.7 µM],i,i,i
COCCn1c(C)c(C)c2c(NCCc3ccccc3)ncnc21,?,i,28µM,i,i,i
Nc1ccccc1-c1n[nH]c(=S)s1,i,?,0.63µM,?,i,?
COc1cccc(NC(=O)c2cc(-c3ccc(C)o3)nc3ccccc23)c1,50.1µM,i,8.91µM,i,i,?
Cc1c(C(=O)NCc2cccc(Cl)c2)sc2nc3n(c(=O)c12)CCC3,nt,nt,i,nt,nt,i
CCOC(=O)c1cc(S(=O)(=O)Nc2ccccc2)[nH]n1,nt,nt,10µM,nt,nt,i
CCOc1ccc(-c2cc(NC(=O)Nc3ccc(Cl)cc3)c(C(=O)OC)s2)cc1,nt,nt,i,nt,nt,i
Cc1cc2[nH]c(=O)c(=O)[nH]c2cc1S(=O)(=O)Nc1ccc(OC(F)(F)F)cc1,nt,nt,i,nt,nt,i
O=C(NCCc1cccc(C(F)(F)F)c1)C1CCC(=O)N(CCc2cccc(F)c2)C1 (stereo not drawn),i,i,i,i,i,i
Cc1cc(C(=O)COC(=O)c2ccc[nH]c2=O)c(C)n1-c1ccc(Br)cc1,i,i,i,i,i,i
COc1cccc(NC(=O)CN(C)C(=O)c2cc(-c3ccc(C)o3)nc3ccccc23)c1,nt,i,?,i,i,i
COCCCNC(=O)CSc1nc2c(sc3ccccc32)c(=O)n1CCc1ccc(OC)c(OC)c1,nt,nt,i,nt,nt,i
Cc1ccccc1N=C1c2cc([N+](=O)[O-])ccc2-c2ncccc21,i,i,7.9µM,i,i,i
Cc1cccc(OCC(=O)N/N=C/c2ccc(N(C)C)cc2)c1,i,i,40µM,i,i,i
O=[N+]([O-])c1cc([N+](=O)[O-])c2nonc2c1Nc1ccc(O)cc1,?,i,11µM,i,i,?
CCN(CC)S(=O)(=O)c1ccc(N2CCCC2)c(NC(=O)CC(C)(C)C)c1,i,i,nt,i,i,i
O=C(NC(C(=O)c1ccccc1)n1cnccc1=O)c1ccccc1 (stereo not drawn),i,i,nt,i,i,i
c1ccc(Cc2nnc3sc(-c4ccncc4)nn23)cc1,i,?,3.5µM,i,i,i
C=CCOC(=O)N[C@@H](Cc1ccccc1)/C(C(=O)OC)=C(\C)NCc1ccccc1,i,nt,nt,nt,nt,i
COc1ccc(OC)c(CNC(=O)Cn2ncc3c([nH]c4ccc(C)cc43)c2=O)c1,nt,nt,i,nt,nt,i
Cc1cccc(C(=O)Nc2cc(-c3ccccc3F)nn2-c2ccccc2)c1,nt,nt,i,nt,nt,i
O=c1ccc(-c2n[nH]c(=S)n2-c2ccc(F)c(Cl)c2)n[nH]1,i,i,3.16µM,i,i,i
SMILES,Sfp PPTase inh,PLK1 PBD block,G9a block,MmCpn inh,CCT modulator,VDR inh
CC(=O)Nc1ccc2c(c1)C(=O)N(c1cccc(C)c1)C2=O,i,i,i,i,i,i
CNc1oc(-c2cccs2)nc1C#N,i,i,?,i,i,i
O=C(NCCc1csc(-c2cccnc2)n1)c1ccc(Br)o1,20µM,i,20µM,i,i,i
Cc1nnc(SCC(=O)Nc2sc3c(c2C#N)CCCCC3)n1N,i,?,14.1µM,i,i,i
O=C1NC(=S)S/C1=C\C=C\c1ccc([N+](=O)[O-])o1,45µM,21µM,nt,i,i,i
CN(C)c1nc(-c2ccccn2)nnc1-c1ccccc1,79.4µM,i,i,i,i,i
CCCCn1nc(C(=O)N(C)CC(=O)Nc2cccc(F)c2)c2ccccc2c1=O,nt,i,35.5µM,i,i,i
C/C(CC(=O)NCc1ccccc1)=N\NC(N)=S,45µM,?,3.2µM,i,i,i
N#C/C(=N/Nc1ccccc1[N+](=O)[O-])C(N)=S,?,i,1.12µM,i,i,?
COc1cccc(-c2nc(CCl)cs2)c1OC,i,i,22µM,i,i,i
CC(C)c1cccc(C(C)C)c1NS(=O)(=O)c1cccs1,nt,nt,i,nt,nt,i
CCOc1ccc(NC(=O)C(c2ccccn2)N(C(=O)CCl)c2ccc(OCC)cc2)cc1 (stereo not drawn),39.8µM,i,3.55µM,i,i,i
COc1cccc(/C=N/Nc2ncc(C)c(=O)[nH]2)c1OC,i,i,32µM,i,i,i
CN1CCN(c2ccc(S(=O)(=O)N3CCCCC3)cc2NC(=O)c2ccc3ccccc3c2)CC1,40µM,i,?,i,i,i
COc1cc(OC)c(NC(=O)Cn2cnc3c(nc4n3CCCCC4)c2=O)cc1Cl,nt,nt,i,nt,nt,i
COC(=O)N1C(=O)[C@](Cc2ccccc2)(c2ccccc2)N1C(=O)OC,i,15µM,39.8µM,i,i,89.1µM
Cc1ccc(OCCNc2ccc(C(F)(F)F)cc2[N+](=O)[O-])cc1,i,i,i,i,i,i
COCC1=C2c3ccccc3[C@@H]3CNC(=O)C3(C(=O)OC)C[C@@H]2n2c(=O)n(-c3ccccc3)c(=O)n2C1 (stereo partly drawn),i,nt,nt,nt,nt,i
O=C(NCc1ccccn1)c1cc(-c2ccccc2)nc2ccccc12,i,i,i,i,i,i
CCCCOC(=O)Sc1nc2ccccc2o1,39.8µM,?,25.1µM,i,i,?
COc1ccc(-c2cc(C(C)=O)c(C)n2CCC(=O)Nc2ccc(C)c(Cl)c2)cc1,nt,nt,i,nt,nt,i
CC(C)c1nc2sc3c(SCC(=O)NCc4ccco4)ncnc3c2c2c1CCC2,25.1µM,?,44.7µM,i,i,i
Cc1cc(C)n(CCc2nc3c4ccccc4nc(N4CCN(c5cccc(C)c5C)CC4)n3n2)n1,nt,nt,i,nt,nt,i
Cc1ccccc1Cn1cnc2nc3c(cc2c1=O)CC(C)CC3 (stereo not drawn),nt,nt,i,nt,nt,i
CC(O)C(O)C(O)C(O)C1NCCS1 (stereo not drawn),i,i,?,i,i,i
COc1ccc(NC(=O)Cn2c(=O)n(Cc3ccc4c(c3)OCO4)c(=O)c3ccc(C(=O)NC4CCCCC4)cc32)cc1,nt,nt,i,nt,nt,i
COc1cc(/C=C(\C#N)C(=O)N2CCOCC2)cc(Br)c1O,i,21µM,?,i,i,i
CCOC(=O)NC(=O)CSc1cc(C)c2cc(C)cc(C)c2n1,44.7µM,i,?,i,i,i
